Measured values as given in PubChem BioAssay (Tox21).
Values joined by “and” are separate entries in the source; they are usually repeats but may differ in a detail not shown here. Equal entries are not always repeated. Results filed as inconclusive are left out. A call without a number means that no potency is given here. Active and inactive are the calls of the source. Calls come from the whole dose curve; as a rule, active = well fitted cell-killing curve with a large enough effect in the repeat runs (not every such curve was filed as active); inconclusive = weak or mixed curves, or effect the other way; inactive = no such curve, though single readings can be large or run the other way.
Potency is the fitted concentration of half-maximal effect.

Test: qHTS assay to identify small molecule antagonists of the farnesoid-X-receptor (FXR) signaling pathway - cell viability counter screen (AID 743221); note: nearly all actives have a fitted effect of over 50% in size
Settings: FXR-bla HEK293T viability, CellTiter-Glo luminescence, 16 h; series mostly up to 62.6 µM
Text: National Center for Advancing Translational Sciences [NCATS]
NIH Chemical Genomics Center [NCGC]
U.S. Environmental Protection Agency [EPA]
National Institutes of Environmental Health Sciences [NIEHS]
National Toxicology Program [NTP]
U.S. Food and Drug Administration [FDA]
The farnesoid-X-receptor (FXR), a nuclear hormone receptor, is highly expressed in liver, intestine, kidney and adrenal cortex. Natural ligands of FXR are the bile acids (Cholic acid, Chenodeoxy cholic acid etc). FXR is an important regulator of diverse metabolic pathways, including the bile acid homeostasis, lipid and glucose metabolisms. FXR regulates the expression of target genes by binding either as a monomer or as a heterodimer with the retinoid X receptor (RXR). Numerous studies have reported that FXR exerts protective function during cholestasis, diabetes, liver regeneration, and cancer. To identify compounds that inhibit FXR signaling, GeneBLAzer FXR-UAS-bla HEK 293T cell line (Invitrogen, Carlsbad, CA) containing a beta-lactamase reporter gene under the control of a UAS response element was used to screen the Tox21 10K compound library. The cytotoxicity of the Tox21 compound library against the FXR-bla cell line was tested in parallel by measuring the cell viability using CellTiter-Glo assay in the same wells.
Tox21 Assay Protocol Summary:
FXR-bla cells were dispensed at 5000 cells/5uL/well in 1536-well black wall/clear bottom plates using a Multidrop Combi (Thermo Fisher Scientific, Waltham, MA) dispenser. After the assay plates were incubated at 37 C and 5% CO2 for 5 h, 23 nL of compounds dissolved in DMSO, positive controls or DMSO only was transferred to the assay plate by a Pintool station (Kalypsys, San Diego, CA), followed by addition of 1 uL Chenodeoxycholic acid (50 uM, final concentration in the wells). The assay plates were incubated at 37C for 16 h. After 1 uL of LiveBLAzerTM B/G FRET substrate was added using a Bioraptr Flying Reagent Dispenser (FRD) workstation (Beckman Coulter, Indianapolis, IN), the plates were incubated at room temperature for 2 h, and fluorescence intensity was measured by an Envision plate reader (PerkinElmer, Shelton, CT). For cell viability readout that measures cytotoxicity, 4uL/well of CellTiter-Glo reagent was added into the assay plates using a Bioraptr FRD. After 30 min incubation at room temperature, the luminescence intensity in the plates was measured using a ViewLux plate reader (PerkinElmer).
With `O=C=Nc1ccc(Cc2ccc(N=C=O)cc2)cc1` the Potency was “inactive”.
With `CCOCCOCCO` the Potency was “inactive”.
With `CC(C)Oc1ccc2c(=O)c(-c3ccccc3)coc2c1` the Potency was “inactive”.
With `COC(=O)Nc1nc2ccc(S(=O)c3ccccc3)cc2[nH]1` (stereo not given) the Potency was “inactive”.
For `NNc1ccc(C(=O)O)cc1`, the Potency was “inactive”.
In the case of `Cc1ccc(C)c(O)c1C`, the Potency is reported as “inactive”.
For `Cc1cccc(N(C)C(=S)Oc2ccc3ccccc3c2)c1`, the Potency was “inactive”.
With `CC(C)=CCC/C(C)=C\CO` the Potency was “inactive”.
For `Nc1ccc(Nc2ccccc2)cc1`, the Potency was “inactive”.
In the case of `O=C(COc1ccc(Cl)cc1)N1CCN(Cc2ccc3c(c2)OCO3)CC1`, the Potency is reported as “inactive”.
With `C[Si](C)(C)O[Si](C)(C)C` the Potency was “inactive”.
In the case of `COc1ccccc1/C=C/C=O`, the Potency is reported as “inactive”.
With `CC(C)OC=O` the Potency was “inactive”.
For `O=C1c2cccc(O)c2C(=O)c2c(O)cccc21`, the Potency was “inactive”.
With `COc1c(Cl)c(Cl)c(Cl)c(Cl)c1Cl` the Potency was “inactive”.
In the case of `Nc1ccc(S(=O)(=O)Nc2cnc3ccccc3n2)cc1`, the Potency is reported as “inactive”.
With `O=CCCCC=O` the Potency was “inactive”.
For `C=C(C)C(=O)OCCOC(=O)C(=C)C`, the Potency was “inactive”.
In the case of `c1cc(-c2ccncc2)ccn1`, the Potency is reported as “inactive”.
With `COC(=O)c1ccccc1` the Potency was “inactive”.
For `CCC(C)(O)CCCC(C)C` (stereo not given), the Potency was “inactive”.
For `CCCCCCCCCC(=O)OC`, the Potency was “inactive”.
For `CN(C)CCN(Cc1cccs1)c1ccccn1`, the Potency was “inactive”.
With `NC=O` the Potency was “inactive”.
With `O=C1OC2(c3cc(Br)c(O)c(Br)c3Oc3c2cc(Br)c(O)c3Br)c2c(Cl)c(Cl)c(Cl)c(Cl)c21` the Potency was “inactive”.
In the case of `CN(C)CCC=C1c2ccccc2CCc2ccccc21`, the Potency is reported as 43.7 µM (active) and 29.8 µM (active).
For `COc1cccc2c1C(=O)c1c(O)c3c(c(O)c1C2=O)C[C@@](O)(C(=O)CO)C[C@@H]3O[C@H]1C[C@H](N)[C@H](O)[C@H](C)O1`, the Potency was “inactive”.
With `Cc1cc2nc3c(=O)[nH]c(=O)nc-3n(C[C@H](O)[C@H](O)[C@H](O)CO)c2cc1C` the Potency was “inactive”.
For `O=P(O)(O)O`, the Potency was “inactive”.
For `Cc1ccc(C(=O)c2cc(O)c(O)c([N+](=O)[O-])c2)cc1`, the Potency was “inactive”.
For `CC(C)=CCCC(C)CCO` (stereo not given), the Potency was “inactive”.
With `CCCCOCCOCCO` the Potency was “inactive”.
In the case of `CCCC(=O)O`, the Potency is reported as “inactive”.
In the case of `Nc1ncnc2nc[nH]c12`, the Potency is reported as “inactive”.
For `O=C(O)c1ccccc1Nc1cccc(C(F)(F)F)c1`, the Potency was “inactive”.
With `CC(=O)c1ccccn1` the Potency was “inactive”.
In the case of `CC(=O)CC/C=C(\C)CCC=C(C)C`, the Potency is reported as “inactive”.
With `Nc1ccc(Cl)cc1Cl` the Potency was “inactive”.
For `CCCCC(CC)COCC1CO1` (stereo not given), the Potency was “inactive”.
With `Cn1cnc([N+](=O)[O-])c1Sc1ncnc2nc[nH]c12` the Potency was “inactive”.
